Source: PubChem BioAssay (NCATS)
Results filed as inconclusive are left out. Where a call stands in place of a potency, no number is given. A number with no mark means an inactive call. The source made the active and inactive calls. The call rests on the fitted dose curve; in most records, active means well fitted inhibition curve with a large enough effect; inconclusive means small, poorly fitted or top-dose-only effect; inactive means flat fitted curve, though single readings scatter.

Columns and labels:
[1] = target: Calcium and integrin-binding protein 1 (Homo sapiens) (UniProt Q99828); assay: Primary qHTS for Identification of Calcium Integrin Binding Protein 1 (CIB1) Competitor (AID 1508620); conditions: CIB1-GST / FITC-alphaIIb peptide fluorescence polarization; series mostly up to 114 µM;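 further: GST tagged CIB1 binding a fluorescein labelled alphaIIb integrin peptide tracer; top concentration of the series differs between compounds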
Chain of Calcium and integrin-binding protein 1 (Homo sapiens) (Q99828 whole entry, looked up): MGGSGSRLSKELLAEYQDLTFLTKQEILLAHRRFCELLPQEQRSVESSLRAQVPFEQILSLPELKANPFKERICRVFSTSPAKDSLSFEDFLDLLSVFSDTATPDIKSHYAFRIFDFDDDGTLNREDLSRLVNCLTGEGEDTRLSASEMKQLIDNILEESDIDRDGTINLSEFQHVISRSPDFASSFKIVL
Procedure, shortened: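 Fluorescence polarization competition: GST-tagged CIB1 (1 uM final) preincubated with compound 15 min at room temperature, then FITC-labelled alphaIIb peptide (100 nM final) added. After 15 min at room temperature, polarization read at Ex 480/Em 540.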

[2] = Primary qHTS for inhibitors of nuclear receptor binding SET domain protein 2 (NSD2) in an isogenic RCH-ACV NSD2 p.E1099K mutant (9B) (AID 1645876); conditions: RCH-ACV (leukaemia line) NSD2 E1099K (9B) viability, CellTiter-Glo, 72 h; series mostly up to 44.9 µM; further: nearly all actives have a fitted effect of over 70% in size

Structure (SMILES)	Potency [1]	Potency [2]	activity change, negative = inhibition [1]	activity change, negative = viability loss [2]
C/C=C/C(O)C1OC(=O)CC1Nc1ccc(C(=O)O)cc1 (stereo not drawn)	inactive	inactive	–	–
C=C[C@H]1[C@H](O[C@@H]2O[C@H](CO)[C@@H](O)[C@H](O)[C@H]2O)OC=C(C(=O)OC)[C@H]1CCOC(=O)c1cc(O)c(O)c(O)c1	inactive	inactive	–	–
C[C@@H]1O[C@@H](O[C@H]2[C@H](O)[C@@H](O)[C@H](OC[C@H]3O[C@@H](OC(=O)[C@]45CCC(C)(C)C[C@H]4C4=CCC6[C@@]7(C)CC[C@H](O[C@@H]8OC[C@H](O)[C@H](O[C@@H]9O[C@H](CO)[C@@H](O)[C@H](O)[C@H]9O)[C@H]8O)[C@@](C)(CO)C7CC[C@@]6(C)[C@]4(C)CC5)[C@H](O)[C@@H](O)[C@@H]3O)O[C@@H]2CO)[C@H](O)[C@H](O)[C@H]1O (stereo partly drawn)	–	–	1.27% [at 12.4 µM]	0.607% [at 9.23 µM]
C[C@@H]1O[C@@H](O[C@H]2[C@H](OC(=O)[C@]34CCC(C)(C)C[C@H]3C3=CCC5[C@@]6(C)CC[C@H](O[C@@H]7O[C@H](C(=O)O)[C@@H](O)[C@H](O)[C@H]7O[C@@H]7O[C@H](CO)[C@H](O)[C@H](O)[C@H]7O)[C@@](C)(C=O)C6CC[C@@]5(C)[C@]3(C)C[C@H]4O)O[C@H](C)[C@H](O[C@@H]3O[C@H](C)[C@H](O)[C@H](O)[C@H]3O)[C@@H]2O)[C@H](O)[C@H](O)[C@H]1O[C@@H]1OC[C@@H](O)[C@H](O[C@@H]2O[C@H](CO)[C@@H](O)[C@H](O)[C@H]2O)[C@H]1O (stereo partly drawn)	–	–	-0.579% [at 12.4 µM]	-94% [at 4.96 µM]
